TDP1 cell CPT: qHTS for Inhibitors of human tyrosyl-DNA phosphodiesterase 1 (TDP1): qHTS in cells in presence of CPT; chicken DT40 Tdp1-/-;hTDP1 cells + 20 nM CPT, ATP luminescence, 48 h; Potency, µM (series often up to 46.2 µM), most hits filed as inhibitors; actives 12% (n = 420,000); AID 686979, 2013; further: nearly all actives have a fitted effect of over 55% in size
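Cell growth measured by CellTiter-Glo luminescence after a minimum 48 h, 37 C compound exposure with 20 nM CPT in Tdp1-knockout DT40 cells stably expressing hTDP1, seeded 400/well; qHTS titration format.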
HT1080 IDH1KD tx: qHTS for induction of synthetic lethality in tumor cells producing 2HG: qHTS for the HT-1080-IDH1KD cell line | HT-1080 IDH1 knockdown viability, ATP luminescence, 48 h | Potency, µM (series often up to 46.1 µM), hits mostly cytotoxic | actives 2% (n = 360,000) | AID 686971, 2013
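After a 2 h attachment period, IDH1KD HT-1080 cells took pin-transferred compound for 48 h at 37 °C; ATP-based luminescence after 10 min room-temperature reagent incubation reported viability.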
TDP1 cell noCPT: qHTS for Inhibitors of human tyrosyl-DNA phosphodiesterase 1 (TDP1): qHTS in cells in absence of CPT | DT40 Tdp1-/- hTDP1 cells, no CPT, ATP luminescence, 48 h | Potency, µM (titrated, usually from 46.2 µM), usual class: inhibitors | actives 15% (n = 420,000); further: nearly all actives have a fitted effect of over 55% in size
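Growth of hTDP1-complemented DT40 Tdp1-knockout cells is measured by ATP luminescence after at least 48 hr compound exposure at 37 °C, with DMSO substituting for the 20 nM CPT used in the parallel screen.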
HT1080NT lethal: qHTS for induction of synthetic lethality in tumor cells producing 2HG: qHTS for the HT-1080-NT fibrosarcoma cell line | HT-1080-NT fibrosarcoma viability, CellTiter-Glo ATP luminescence, 48 h | Potency, µM (top dose mostly 46.1 µM), usual class: cytotoxic | actives 1.6% (n = 360,000) | AID 686970, 2013;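 further: NT is the 2HG producing partner of a matched IDH1 knockdown line; nearly all actives have a fitted effect of over 55% in size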
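Toxicity toward the 2HG-producing NT line was scored as %Activity, normalised to DMSO and no-cell wells, from CellTiter-Glo luminescence after 48 hours' treatment.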
IL-1B inflam inh: qHTS for Inhibitors of Inflammasome Signaling: IL-1-beta AlphaLISA Primary Screen. THP-1 LPS/ATP IL-1B secretion, AlphaLISA, 16 h; hits give low values. activity change, % at 57.5 µM. actives 4.7% (n = 360,000). AID 743279, 2014; in the data active means activity change below about -50%; inconclusive means mostly about -30% to -49%
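Secreted IL-1B measured by AlphaLISA bead assay after 16 h compound exposure of THP-1 cells; compounds (final up to 57.5 uM) added 1 h before LPS (250 ng/mL) and ATP (1.25 mM) stimulation; lower signal means less secretion.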
uPA generation: qHTS for Inhibitors of Cell Surface uPA Generation; cell surface uPA generation assay, qHTS; Potency, µM (titrated, usually from 38.3 µM), usual class: inhibitors; actives 0.31% (n = 330,000); AID 540303, 2011; active means well fitted inhibition curve with a large enough effect; inconclusive means small, poorly fitted or top-dose-only effect; inactive means no such curve, though single readings can be large or run the other way; tested in mouse RAW 264.7 cells; further: nearly all actives have a fitted effect of over 55% in size
Large screens that a line does not name were inactive. Rows were chosen to be rich in hits. Some 19% of all compounds tested hit in one or more screens of this group. Unless noted, the call rests on the fitted dose curve; in most records, active means well fitted curve in the direction sought with a large enough effect; inconclusive means small, poorly fitted or top-dose-only effect, or another doubt; inactive means no such curve, though single readings can be large; an effect the other way counts as inactive or inconclusive.

O=[N+]([O-])c1ccc(C[n+]2cccc(O)c2)cc1	none
CCCc1cc(NCCCn2ccnc2)n2nc(C)c(-c3ccccc3)c2n1	TDP1 cell CPT inconclusive, HT1080 IDH1KD tx 13µM, TDP1 cell noCPT inconclusive, HT1080NT lethal inconclusive (no result: IL-1B inflam inh)
COc1c(C(O)CC(C)C)ccc2c1C(=O)OCc1cc(C)cc(O)c1O2 (stereo not drawn)	TDP1 cell CPT inconclusive, TDP1 cell noCPT 18.4µM
O=C(/C=C/c1cccc(O)c1)c1cccnc1	TDP1 cell CPT 8.2µM, HT1080 IDH1KD tx inconclusive, TDP1 cell noCPT 23µM, HT1080NT lethal inconclusive
COc1ncc2nc(CCc3ccccc3)c(=O)n(Cc3cccs3)c2n1	TDP1 cell CPT inconclusive, TDP1 cell noCPT 21µM (no result: HT1080 IDH1KD tx, HT1080NT lethal, IL-1B inflam inh, uPA generation)
CC(=O)N/C(=C\c1ccccc1)C(=O)OCC(=O)Nc1ccc(C)c(S(=O)(=O)N(C)C)c1	none
CC(C)c1ccc(OCC(=O)NNC(=S)NC(=O)C2CC2)cc1	TDP1 cell CPT inconclusive, HT1080 IDH1KD tx inconclusive, TDP1 cell noCPT 15µM, HT1080NT lethal inconclusive
COc1ccccc1/C=C/C(=O)NC(=S)NCC1CCCO1 (stereo not drawn)	TDP1 cell noCPT inconclusive, IL-1B inflam inh -62.0
CC(C)C(OC(=O)c1nsc(Cl)c1Cl)C(=O)NCC1CCCO1 (stereo not drawn)	none
CCO[C@H]1OC(C(=O)Nc2ccccc2)=C[C@@H](C)[C@@H]1CCCO	none
Cc1cc(=O)n2nc(N3CCCC(C(=O)NCCCN4CC(C)CC(C)C4)C3)sc2n1 (stereo not drawn)	none
COc1cc(OC)c(NC(=O)CCc2c(C)nc3c4c(C)cc(C)nc4nn3c2C)cc1Cl	none (no result: HT1080 IDH1KD tx, HT1080NT lethal, IL-1B inflam inh, uPA generation)
COc1ccc2c(c1)/C(=C\c1cccc(/C=C3/C(=O)Nc4ccc(OC)cc43)n1)C(=O)N2	TDP1 cell CPT 1.6µM, HT1080 IDH1KD tx 3.3µM, TDP1 cell noCPT 1.8µM, HT1080NT lethal 2.9µM, IL-1B inflam inh -107
Cc1ccc(S(=O)(=O)N(C)Cc2ccc(C(=O)N/N=C/c3ccc(OC(F)F)cc3OC(F)F)cc2)cc1	TDP1 cell CPT inconclusive, TDP1 cell noCPT 23µM
Cc1ccc(S(=O)(=O)c2nnn3c2nc(N2CCOCC2)c2ccccc23)c(C)c1	TDP1 cell CPT inconclusive, TDP1 cell noCPT inconclusive
Cc1ccc(NC(=O)C2CCN(c3ncnc4c3nc3n4CCCCC3)CC2)cc1Cl	TDP1 cell CPT inconclusive, TDP1 cell noCPT inconclusive, IL-1B inflam inh inconclusive
CCOC(=O)c1sc(NC(=S)NC(=O)c2ccccc2)c(C(=O)OCC)c1C	TDP1 cell CPT inconclusive, TDP1 cell noCPT inconclusive
COc1cccc(NC(=O)CC(C)S(=O)(=O)c2ccc3c(c2)NC(=O)CO3)c1 (stereo not drawn)	TDP1 cell noCPT inconclusive (no result: HT1080 IDH1KD tx, HT1080NT lethal, IL-1B inflam inh, uPA generation)
COc1ccc(NS(=O)(=O)c2ccc3[nH]c4c(c3c2)CCCC4)c(OC)c1	TDP1 cell CPT 21µM, TDP1 cell noCPT 21µM (no result: HT1080 IDH1KD tx, HT1080NT lethal, IL-1B inflam inh, uPA generation)
Cc1onc(-c2c(Cl)cccc2Cl)c1C(=O)Nc1nc(C(C)(C)C)cs1	TDP1 cell CPT inconclusive, HT1080 IDH1KD tx inconclusive, TDP1 cell noCPT 23.1µM, HT1080NT lethal inconclusive, IL-1B inflam inh inconclusive
Cc1ccc(S(=O)(=O)NC(=O)C2(C)CCN2C(=O)Cc2ccc(Cl)cc2Cl)nc1 (stereo not drawn)	HT1080 IDH1KD tx inconclusive, HT1080NT lethal inconclusive (no result: uPA generation)
O=C(/C=C/c1ccc(Br)cc1)N1CCN(Cc2ccccc2)CC1	TDP1 cell CPT inconclusive, TDP1 cell noCPT inconclusive, IL-1B inflam inh -81.0
Cc1oc2c(c1C(=O)Nc1ccc(Cl)cc1F)C1=NCCN1C=N2	TDP1 cell noCPT 16.4µM (no result: HT1080 IDH1KD tx, HT1080NT lethal, IL-1B inflam inh, uPA generation)
CCCNC(=O)C1(C)CCN(Cc2ccc(C)c3ccccc23)C1 (stereo not drawn)	TDP1 cell CPT inconclusive, TDP1 cell noCPT 23.1µM (no result: uPA generation)
COc1ccc(-c2csc(N3CCN(c4cc(C)nc5ccccc45)CC3)n2)cc1OC	TDP1 cell CPT 15µM, HT1080 IDH1KD tx 16µM, TDP1 cell noCPT 15µM, HT1080NT lethal inconclusive, IL-1B inflam inh -101
O=c1nc(/C=C/c2cccn2-c2ccc([N+](=O)[O-])cc2)cc(C(F)(F)F)[nH]1	none
CCC(=O)N1CCc2cc(Br)cc(S(=O)(=O)CCC(=O)NCCc3cccc(C)c3)c21	TDP1 cell CPT 16µM, TDP1 cell noCPT 23µM (no result: HT1080 IDH1KD tx, HT1080NT lethal, IL-1B inflam inh, uPA generation)
O=C(N/N=C/c1ccc(OC(F)F)cc1OC(F)F)c1ccc(Br)cc1	none
COCC(C)n1c(C)cc(C(=O)COC(=O)c2n[nH]c3ccccc23)c1C (stereo not drawn)	TDP1 cell CPT inconclusive, TDP1 cell noCPT 26µM, IL-1B inflam inh inconclusive
CCOc1ccccc1-c1cc(C(=O)Nc2ccc(C(=O)O)cc2)c2ccccc2n1	TDP1 cell CPT inconclusive
Cc1ccc([C@@H]2CC=C(C(=O)O)[C@H](c3ccccc3)N2S(=O)(=O)c2ccc(C)cc2)cc1	none
CCOC(=O)C1CCN(Cc2ccc3ccccc3c2)CC1	none
COC(=O)c1cnn(-c2ccc(C(=O)Nc3cccc(C(C)=O)c3)cc2)c1N	none (no result: HT1080 IDH1KD tx, HT1080NT lethal, IL-1B inflam inh, uPA generation)
O=C1CN(CC(=O)NC2CCCc3ccccc32)CCN1 (stereo not drawn)	none
O=C(CCl)N(C1CCCC1)C1CCS(=O)(=O)C1 (stereo not drawn)	TDP1 cell CPT 18.4µM, HT1080 IDH1KD tx inconclusive, TDP1 cell noCPT 14.6µM, HT1080NT lethal inconclusive, IL-1B inflam inh inconclusive
Cc1cccc(C)c1NC(=O)C(CCc1ccccc1)n1c(=O)c(-c2cc3ccccc3[nH]2)nc2ccccc21 (stereo not drawn)	TDP1 cell CPT 7.3µM, HT1080 IDH1KD tx inconclusive, TDP1 cell noCPT 6.5µM, HT1080NT lethal inconclusive (no result: uPA generation)
CCCNS(=O)(=O)c1cc(Br)cc2c1N(C(=O)CC)CC2	none
CCC(COC)NC(=O)c1ccc(OC)c(OC2CCN(C(C)=O)CC2)c1 (stereo not drawn)	none
O=C(NCC(c1cccnc1)N1CCN(c2ccc(F)cc2)CC1)c1ccc2c(c1)OCO2 (stereo not drawn)	TDP1 cell CPT 16.4µM, TDP1 cell noCPT 8.2µM

Screening data (PubChem BioAssay)
